Test results from PubChem BioAssay AID2023 (NMMLSC, 2009).
In all, about 320,000 compounds went through this assay and about 1,100 (0.34%) were called active.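 How the source made its calls: active means GFP response vs DMSO above a set limit, about the screen mean plus 3 SD (cut at about 150% in these data); inconclusive means under 70 cell events counted for the yeast strain; inactive means the rest.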 For the sample, actives were picked, then their nearest neighbours and some compounds at random.

Test: modulators of LAP4-GFP expression in yeast, primary screen, S. cerevisiae, multiplex flow cytometry, MLPCN library (AID 2023)
Details: 3 h, at 10 µM, active compounds read high, median GFP as percent of DMSO wells

Row | Structure (SMILES) | GFP response vs DMSO
1 | CCOc1ccc(NC(=O)CN(C)C(=O)COc2cccc(CC)c2)cc1OCC | 100% (inactive)
2 | O=C(Nc1cc(Cl)cc(Cl)c1)C(NCCCO)c1ccccc1 (configuration not stated) | 99.3% (inactive)
3 | CN(c1ccccc1)S(=O)(=O)c1cc(C(=O)N2CCN(c3ncccn3)CC2)ccc1Cl | 91.2% (inactive)
4 | O=c1[nH]c(CN2CCOCC2)nc2cc(Cl)ccc12 | 92.7% (inactive)
5 | Cc1cc(C)nc(S/C=C/C(=O)c2ccccc2)n1 | 239% (active)
6 | Cn1c(SCC(=O)Nc2cccc(NC(=O)c3cccs3)c2)nnc1-c1ccncc1 | 94.8% (inactive)
7 | CN(C)c1nc(=Nc2cccc(Cl)c2)ss1 | 191% (active)
8 | O=C(Cc1ccccc1)NC(=S)Nc1ccc(N2CCCCC2)cc1 | 111% (inactive)
9 | N/C(=N\OC(=O)CCC1CCCCC1)c1ccccn1 | 92.5% (inactive)
10 | CCc1noc(C)c1C(=O)Nc1nc2ccc(OC)cc2s1 | 152% (active)
11 | COc1cccc(C(=O)c2cc3ccc(O)cc3oc2=O)c1 | 121% (inactive)
12 | Oc1ccc2ccccc2c1N=Nc1nccs1 | 165% (active)
13 | CC1C=CCC2C(=O)N(c3cccc(C(=O)N4CCCCCC4)c3)C(=O)C12 (configuration not stated) | 97.9% (inactive)
14 | CCc1ccc(N(CC(=O)NCc2cccnc2)S(=O)(=O)c2ccccc2)cc1 | 96.7% (inactive)
15 | Cc1ccccc1OCCC(=O)OCC(=O)NCCc1ccc(S(N)(=O)=O)cc1 | 91.6% (inactive)
16 | O=c1[nH]c2ccccc2n2c(-c3ccccc3)nnc12 | 87.9% (inactive)
17 | FC(F)(F)c1cnc(Oc2ccccc2-c2nnc(-c3ccc(Cl)cc3)o2)c(Cl)c1 | 96.3% (inactive)
18 | Cc1ccc(-c2nn(C(C)(C)C)c3ncnc(N)c23)cc1 | 190% (active)
19 | COc1ccc(C(=O)NC(=S)NNC(=O)CCc2ccccc2)cc1 | 195% (active)

Row | Structure (SMILES) | GFP response vs DMSO
20 | COc1ccccc1NC(=O)C[n+]1ccccc1 | 109% (inactive)
21 | Cc1ccc(C(=O)NCC(=O)NC2CC2)cc1 | 97.3% (inactive)
22 | O=C(COC(=O)c1cccnc1Cl)NC12CC3CC(CC(C3)C1)C2 | 104% (inactive)
23 | C/C(=N\NS(=O)(=O)c1ccc(Cl)cc1)c1ccc(NC(=O)c2ccco2)cc1 | 94.4% (inactive)
24 | Cc1ccc(C(=O)CSc2ccccc2C(=O)O)cc1 | 104% (inactive)
25 | C[C@@H](CN1CCC[C@H]1CN1C(N)=NC[C@@H]1Cc1ccccc1)N1C[C@@H](Cc2ccccc2)N(CCCC2CCCC2)C1=N | 96.6% (inactive)
26 | CCOC(=O)Cn1c(=O)oc2cc(S(=O)(=O)N(C)Cc3ccco3)ccc21 | 107% (inactive)
27 | Cc1ccc(S(=O)(=O)N2CCC(C)CC2)cc1C(=O)NCc1ccccn1 | 99.2% (inactive)
28 | CCCc1[nH]nc2c1C(c1ccc(OC(=O)c3ccco3)cc1)C(C#N)=C(N)O2 (configuration not stated) | 93.3% (inactive)
29 | COC(=O)C[n+]1cccc2ccccc21 | 212% (active)
30 | Cc1cc(Oc2ccc(Cl)cc2)nc(SCC(=O)c2ccccc2)n1 | 103% (inactive)
31 | Cc1ccc(S(=O)(=O)c2nnn3c2nc(N2CCN(c4ccccn4)CC2)c2ccccc23)cc1 | 104% (inactive)
32 | N#C/C(=C\N1CCOCC1)S(=O)(=O)c1ccc(Cl)cc1 | 113% (inactive)
33 | CC(=O)NCCC(=O)Nc1cc(S(=O)(=O)N2CCCCC2)ccc1Oc1cccc(C)c1 | 87.1% (inactive)
34 | CCOC(=O)CCC(=O)OCC(=O)NC(C)C1CC2CCC1C2 (configuration not stated) | 100% (inactive)
35 | CCOC(=O)N1CCN(C(=O)c2cn(C)c3ccc(S(=O)(=O)N(CC)CC)cc3c2=O)CC1 | 102% (inactive)
36 | Cc1cccnc1NC(=O)c1cccc(S(=O)(=O)N2CCN(c3ccc(F)cc3)CC2)c1 | 87.3% (inactive)
37 | Cc1ccc(C2CCN(C(=S)Nc3cccc(Cl)c3)C2)cc1 (configuration not stated) | 158% (active)
38 | O=C(O)CCn1c(Cc2ccccc2)nc2ccccc21 | 88.9% (inactive)

Row | Structure (SMILES) | GFP response vs DMSO
39 | O=c1[nH]c(SCc2cccc(F)c2)nc2ccccc12 | 108% (inactive)
40 | Cc1cc(N)n2nc(-c3ccc(C(C)(C)C)cc3)cc2n1 | 77.9% (inactive)
41 | Cc1ccc(-c2nn(-c3ccccc3)cc2C(=O)NC2CCC(O)CC2)cc1 (configuration not stated) | 94.9% (inactive)
42 | COC(=O)c1ccc(-c2noc(CN(Cc3ccccn3)CC3CCCO3)n2)cc1 (configuration not stated) | 98.4% (inactive)
43 | O=C(Nc1cccc2ccccc12)c1onc2c1CCCC2 | 94% (inactive)
44 | CN(CCO)Cc1csc2ccc(Br)cc12 | 106% (inactive)
45 | COc1cccc(CCNC(=O)c2cccc(NC(=O)C3=C(C)OCCS3)c2)c1 | 93.6% (inactive)
46 | Cc1cc(O)c(C(=O)/C=C/c2c(F)c(F)c(F)c(F)c2F)c(=O)o1 | 152% (active)
47 | O=C(Nc1ccccc1C(F)(F)F)c1cc(-c2ccc(O)cc2)on1 | 151% (active)
48 | Cc1cc(=O)n2nc(N3CCCC(C(=O)NCc4cccc(Cl)c4)C3)sc2n1 (configuration not stated) | 92.2% (inactive)
49 | Cc1nnsc1C(=O)N/N=C/c1ccccc1Cl | 106% (inactive)
50 | Cc1cc(C)nc(SCC(=O)c2ccc(Cl)cc2)n1 | 91.3% (inactive)
51 | COC(=O)Nc1ccc(S(=O)(=O)N2CCN(CCN3C(=O)C4C5C=CC(C5)C4C3=O)CC2)cc1 (configuration not stated) | 95.9% (inactive)
52 | CCCn1nc(C(=O)NNC(=O)CSCC(=O)Nc2cc(C)on2)c2ccccc2c1=O | 91.7% (inactive)
53 | Cc1ccc(Oc2nc(-c3ccccn3)nc3ccccc23)cc1 | 151% (active)
54 | COC(=O)c1ccc(/C=C2/C(=O)Oc3ccccc32)cc1 | 93.2% (inactive)
55 | CCc1noc(C)c1C(=O)Nc1nc(-c2ccccc2)cs1 | 115% (inactive)
56 | CC(=O)Nc1ccc(Nc2nc3c(S(=O)(=O)c4ccc(C)c(C)c4)nnn3c3ccccc23)cc1 | 89.9% (inactive)
57 | COc1ccc(-n2nc(C(=O)NCC(=O)N3CCCCCC3)c3ccccc3c2=O)cc1Cl | 112% (inactive)
